Experimental data reported in publication PMC7862700, “An all-to-all approach to the identification of sequence-specific readers for epigenetic DNA modifications on cytosine”.

Assays:
Assay in all cases: DAPPL (digital affinity profiling via proximity ligation, sequencing); 10 mM Tris-HCl pH 7.5, 50 mM NaCl, 1 mM DTT, 4% glycerol, room temperature, 30 min; GST-TFs on glutathione beads, 16-mer random dsDNA library, 0.1% formaldehyde crosslink after washing; high values mean tight binding
FLI1 = target: T1, FLI1 (Homo sapiens, UniProt Q01543 1-452); conditions: protein: recombinant; tags: N-terminal GST; dsDNA, one strand shown
T1 sequence: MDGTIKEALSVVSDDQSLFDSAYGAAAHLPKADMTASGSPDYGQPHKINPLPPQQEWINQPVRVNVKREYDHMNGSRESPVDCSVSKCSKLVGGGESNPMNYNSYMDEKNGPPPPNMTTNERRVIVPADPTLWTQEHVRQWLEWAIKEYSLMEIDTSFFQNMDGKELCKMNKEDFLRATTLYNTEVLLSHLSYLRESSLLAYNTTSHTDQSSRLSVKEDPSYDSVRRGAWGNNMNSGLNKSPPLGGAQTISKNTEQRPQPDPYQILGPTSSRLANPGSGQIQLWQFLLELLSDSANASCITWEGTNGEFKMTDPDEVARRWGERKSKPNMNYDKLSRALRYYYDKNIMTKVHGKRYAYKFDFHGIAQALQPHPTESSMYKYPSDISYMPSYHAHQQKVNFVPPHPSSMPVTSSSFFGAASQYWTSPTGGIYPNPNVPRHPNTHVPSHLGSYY
Summary of the method: (§1)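 GST fusions of human transcription factors were expressed in yeast and captured with glutathione beads. Once given DNA barcodes and pooled alongside a tag-only sample, they were incubated for 30 min at room temperature with 200 nmole of a random double-stranded 16-mer DNA library in Tris/NaCl/DTT/glycerol buffer, then washed, crosslinked (0.1% formaldehyde), proximity-ligated, PCR-amplified and sequenced on an Illumina NextSeq500. The binding signal of each hexamer is its read frequency for a factor divided by its frequency for the tag-only sample.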

ELK1 = target: T2, ELK1 (Homo sapiens, UniProt P19419 1-428); conditions: protein: recombinant; tags: N-terminal GST; dsDNA, one strand shown
T2 sequence: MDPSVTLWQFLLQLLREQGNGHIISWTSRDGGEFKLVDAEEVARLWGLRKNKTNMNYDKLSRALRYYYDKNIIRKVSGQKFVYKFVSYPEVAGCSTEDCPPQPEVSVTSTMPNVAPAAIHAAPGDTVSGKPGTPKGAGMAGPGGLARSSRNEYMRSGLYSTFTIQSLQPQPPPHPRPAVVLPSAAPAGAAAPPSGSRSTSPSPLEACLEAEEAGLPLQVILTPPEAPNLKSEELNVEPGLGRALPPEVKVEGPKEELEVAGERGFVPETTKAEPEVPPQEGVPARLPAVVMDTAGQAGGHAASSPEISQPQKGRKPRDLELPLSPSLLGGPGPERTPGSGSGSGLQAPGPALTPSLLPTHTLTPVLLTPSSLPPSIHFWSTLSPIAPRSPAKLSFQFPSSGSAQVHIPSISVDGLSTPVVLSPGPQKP
Summary of the method: as §1

GABPA = target: T3, GABPA (Homo sapiens, UniProt Q06546 1-454); conditions: protein: recombinant; tags: N-terminal GST; dsDNA, one strand shown
T3 sequence: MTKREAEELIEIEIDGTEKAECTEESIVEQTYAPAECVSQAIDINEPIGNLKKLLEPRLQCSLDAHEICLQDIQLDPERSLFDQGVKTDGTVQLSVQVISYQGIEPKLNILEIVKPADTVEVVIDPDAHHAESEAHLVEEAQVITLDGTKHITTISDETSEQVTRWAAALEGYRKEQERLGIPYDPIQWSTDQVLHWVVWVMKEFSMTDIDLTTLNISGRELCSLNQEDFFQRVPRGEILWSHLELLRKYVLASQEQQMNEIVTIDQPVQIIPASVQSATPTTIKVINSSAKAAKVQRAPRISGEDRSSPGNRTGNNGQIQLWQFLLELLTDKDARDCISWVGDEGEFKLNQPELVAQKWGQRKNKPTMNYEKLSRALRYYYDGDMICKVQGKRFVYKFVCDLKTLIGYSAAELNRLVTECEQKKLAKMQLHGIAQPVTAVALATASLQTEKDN
Summary of the method: as §1

ERG = target: T4, ERG (Homo sapiens, UniProt P11308 1-479); conditions: protein: recombinant; tags: N-terminal GST; dsDNA, one strand shown
T4 sequence: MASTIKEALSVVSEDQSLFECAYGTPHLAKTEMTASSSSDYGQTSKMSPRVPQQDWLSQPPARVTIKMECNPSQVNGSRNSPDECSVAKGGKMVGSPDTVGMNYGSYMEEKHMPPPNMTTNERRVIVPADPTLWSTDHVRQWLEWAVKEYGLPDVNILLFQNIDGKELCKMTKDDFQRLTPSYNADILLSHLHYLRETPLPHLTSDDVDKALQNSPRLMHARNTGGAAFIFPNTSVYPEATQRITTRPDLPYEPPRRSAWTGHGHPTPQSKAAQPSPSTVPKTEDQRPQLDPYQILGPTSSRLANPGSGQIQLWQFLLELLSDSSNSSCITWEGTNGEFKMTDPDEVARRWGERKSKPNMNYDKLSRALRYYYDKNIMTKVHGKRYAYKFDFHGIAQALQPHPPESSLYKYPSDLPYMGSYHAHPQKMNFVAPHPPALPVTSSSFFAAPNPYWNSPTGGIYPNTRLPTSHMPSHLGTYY
Summary of the method: as §1

ELF1 = ELF1 (Homo sapiens, UniProt P32519 1-619); conditions: protein: recombinant; tags: N-terminal GST; dsDNA, one strand shown
Summary of the method: as §1

EHF = target: T5, EHF (Homo sapiens, UniProt Q9NZC4 1-300); conditions: protein: recombinant; tags: N-terminal GST; dsDNA, one strand shown
T5 sequence: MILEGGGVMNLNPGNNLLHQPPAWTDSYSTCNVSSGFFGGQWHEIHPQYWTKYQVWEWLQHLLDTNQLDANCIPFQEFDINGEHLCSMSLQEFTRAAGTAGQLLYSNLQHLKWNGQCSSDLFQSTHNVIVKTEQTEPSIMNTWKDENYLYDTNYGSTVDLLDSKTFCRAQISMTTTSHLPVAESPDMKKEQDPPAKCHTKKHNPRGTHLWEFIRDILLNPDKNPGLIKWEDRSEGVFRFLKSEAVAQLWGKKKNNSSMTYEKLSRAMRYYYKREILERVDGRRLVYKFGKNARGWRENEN
Summary of the method: as §1

SPI1 = SPI1 (Homo sapiens, UniProt P17947 1-270); conditions: protein: recombinant; tags: N-terminal GST; dsDNA, one strand shown
Summary of the method: as §1

SPIB = SPIB (Homo sapiens, UniProt Q01892 1-262); conditions: protein: recombinant; tags: N-terminal GST; dsDNA, one strand shown
Summary of the method: as §1

ELK3 = target: T6, ELK3 (Homo sapiens, UniProt P41970 1-407); conditions: protein: recombinant; tags: N-terminal GST; dsDNA, one strand shown
T6 sequence: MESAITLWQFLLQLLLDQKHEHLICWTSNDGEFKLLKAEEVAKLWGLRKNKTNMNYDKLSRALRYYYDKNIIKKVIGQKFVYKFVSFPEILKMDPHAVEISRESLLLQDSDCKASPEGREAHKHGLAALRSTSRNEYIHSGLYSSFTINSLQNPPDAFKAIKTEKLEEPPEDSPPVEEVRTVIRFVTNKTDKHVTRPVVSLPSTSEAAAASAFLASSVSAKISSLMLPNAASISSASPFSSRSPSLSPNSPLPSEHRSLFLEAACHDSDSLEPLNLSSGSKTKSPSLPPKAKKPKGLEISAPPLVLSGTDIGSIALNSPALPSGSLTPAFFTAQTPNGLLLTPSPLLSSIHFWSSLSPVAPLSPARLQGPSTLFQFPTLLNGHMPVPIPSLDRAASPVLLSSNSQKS
Summary of the method: as §1

FEV = target: T7, FEV (Homo sapiens, UniProt Q99581 1-238); conditions: protein: recombinant; tags: N-terminal GST; dsDNA, one strand shown
T7 sequence: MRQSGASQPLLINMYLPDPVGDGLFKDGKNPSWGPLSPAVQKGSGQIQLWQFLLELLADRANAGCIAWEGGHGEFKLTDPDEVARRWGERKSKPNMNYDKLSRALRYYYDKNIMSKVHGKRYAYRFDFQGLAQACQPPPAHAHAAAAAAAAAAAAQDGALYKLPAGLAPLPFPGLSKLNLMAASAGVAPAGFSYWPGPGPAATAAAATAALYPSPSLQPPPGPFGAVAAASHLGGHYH
Summary of the method: as §1

ETV5 = ETV5 (Homo sapiens, UniProt P41161 1-510); conditions: protein: recombinant; tags: N-terminal GST; dsDNA, one strand shown
Summary of the method: as §1

HSF1 = HSF1 (Homo sapiens, UniProt Q00613 1-529); conditions: protein: recombinant; tags: N-terminal GST; chain copies: 3; dsDNA, one strand shown
Summary of the method: as §1

SPIC = target: T8, SPIC (Homo sapiens, UniProt Q8N5J4 1-248); conditions: protein: recombinant; tags: N-terminal GST; dsDNA, one strand shown
T8 sequence: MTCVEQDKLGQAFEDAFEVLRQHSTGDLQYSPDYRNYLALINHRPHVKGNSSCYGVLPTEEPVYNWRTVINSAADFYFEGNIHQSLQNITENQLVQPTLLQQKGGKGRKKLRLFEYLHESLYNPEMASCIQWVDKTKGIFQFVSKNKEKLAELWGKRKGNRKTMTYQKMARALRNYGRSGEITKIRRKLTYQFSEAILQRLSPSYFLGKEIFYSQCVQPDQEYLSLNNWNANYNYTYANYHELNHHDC
Summary of the method: as §1

ELF4 = ELF4 (Homo sapiens, UniProt Q99607 1-663); conditions: protein: recombinant; tags: N-terminal GST; dsDNA, one strand shown
Summary of the method: as §1

ELK4 = target: T9, ELK4 (Homo sapiens, UniProt P28324-2 1-405); conditions: protein: recombinant; tags: N-terminal GST; dsDNA, one strand shown
T9 sequence: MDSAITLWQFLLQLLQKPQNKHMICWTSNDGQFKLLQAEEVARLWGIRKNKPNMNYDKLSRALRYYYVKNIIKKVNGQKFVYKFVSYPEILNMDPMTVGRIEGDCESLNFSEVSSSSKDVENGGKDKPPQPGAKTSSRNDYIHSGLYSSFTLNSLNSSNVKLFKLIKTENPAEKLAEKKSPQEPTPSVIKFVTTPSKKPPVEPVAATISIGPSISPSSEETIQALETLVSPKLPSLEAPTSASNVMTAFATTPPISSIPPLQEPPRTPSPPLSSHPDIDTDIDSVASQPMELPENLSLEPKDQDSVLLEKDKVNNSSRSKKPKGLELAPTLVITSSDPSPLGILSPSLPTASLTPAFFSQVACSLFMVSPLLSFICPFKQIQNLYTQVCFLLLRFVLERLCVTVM
Summary of the method: as §1

ETV2 = target: T10, ETV2 (Homo sapiens, UniProt O00321 1-342); conditions: protein: recombinant; tags: N-terminal GST; dsDNA, one strand shown
T10 sequence: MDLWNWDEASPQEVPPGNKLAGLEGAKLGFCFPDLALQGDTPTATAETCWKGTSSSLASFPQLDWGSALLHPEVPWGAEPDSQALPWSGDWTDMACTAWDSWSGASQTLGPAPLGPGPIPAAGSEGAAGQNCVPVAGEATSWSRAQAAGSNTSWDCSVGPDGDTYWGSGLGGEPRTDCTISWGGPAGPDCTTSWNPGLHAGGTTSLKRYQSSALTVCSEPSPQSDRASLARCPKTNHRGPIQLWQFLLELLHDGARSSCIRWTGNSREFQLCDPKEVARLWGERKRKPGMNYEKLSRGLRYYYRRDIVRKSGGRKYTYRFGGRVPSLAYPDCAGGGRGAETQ
Summary of the method: as §1

ELF3 = target: T11, ELF3 (Homo sapiens, UniProt P78545 1-371); conditions: protein: recombinant; tags: N-terminal GST; dsDNA, one strand shown
T11 sequence: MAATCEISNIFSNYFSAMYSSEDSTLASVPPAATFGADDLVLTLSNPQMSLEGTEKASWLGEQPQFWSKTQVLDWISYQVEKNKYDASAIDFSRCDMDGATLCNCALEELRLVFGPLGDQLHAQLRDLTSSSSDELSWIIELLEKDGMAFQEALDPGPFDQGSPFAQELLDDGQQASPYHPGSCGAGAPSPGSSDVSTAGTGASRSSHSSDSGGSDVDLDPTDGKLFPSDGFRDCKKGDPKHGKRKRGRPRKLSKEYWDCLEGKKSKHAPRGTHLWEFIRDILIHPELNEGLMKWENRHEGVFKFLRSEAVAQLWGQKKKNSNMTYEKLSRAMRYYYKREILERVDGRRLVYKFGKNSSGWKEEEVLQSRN
Summary of the method: as §1

CRX = CRX (Homo sapiens, UniProt O43186 1-299); conditions: protein: recombinant; tags: N-terminal GST; dsDNA, one strand shown
Summary of the method: as §1

ETV1 = ETV1 (Homo sapiens, UniProt P50549 1-477); conditions: protein: recombinant; tags: N-terminal GST; dsDNA, one strand shown
Summary of the method: as §1

Sequence of ETV1 (P50549 whole entry): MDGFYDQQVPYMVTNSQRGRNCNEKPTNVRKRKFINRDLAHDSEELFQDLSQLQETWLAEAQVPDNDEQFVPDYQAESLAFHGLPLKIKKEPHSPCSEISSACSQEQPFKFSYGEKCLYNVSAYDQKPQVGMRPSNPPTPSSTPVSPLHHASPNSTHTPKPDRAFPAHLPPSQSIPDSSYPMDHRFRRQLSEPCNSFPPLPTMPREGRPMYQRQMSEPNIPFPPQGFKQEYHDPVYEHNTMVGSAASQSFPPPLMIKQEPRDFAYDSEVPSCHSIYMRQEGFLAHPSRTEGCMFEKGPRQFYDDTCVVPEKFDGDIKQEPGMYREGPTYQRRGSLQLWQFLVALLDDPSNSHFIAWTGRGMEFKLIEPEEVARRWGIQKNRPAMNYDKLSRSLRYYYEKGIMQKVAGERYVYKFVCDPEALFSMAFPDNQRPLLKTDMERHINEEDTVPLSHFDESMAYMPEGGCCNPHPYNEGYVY
Sequence of SPIB (Q01892 whole entry): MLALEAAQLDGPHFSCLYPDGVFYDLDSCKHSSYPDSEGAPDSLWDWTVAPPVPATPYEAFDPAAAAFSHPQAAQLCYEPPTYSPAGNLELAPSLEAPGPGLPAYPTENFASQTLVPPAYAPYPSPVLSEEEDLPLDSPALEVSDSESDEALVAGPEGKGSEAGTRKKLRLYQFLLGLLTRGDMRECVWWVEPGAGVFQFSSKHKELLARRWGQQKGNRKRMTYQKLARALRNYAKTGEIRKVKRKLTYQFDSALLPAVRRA
Sequence of ETV5 (P41161 whole entry): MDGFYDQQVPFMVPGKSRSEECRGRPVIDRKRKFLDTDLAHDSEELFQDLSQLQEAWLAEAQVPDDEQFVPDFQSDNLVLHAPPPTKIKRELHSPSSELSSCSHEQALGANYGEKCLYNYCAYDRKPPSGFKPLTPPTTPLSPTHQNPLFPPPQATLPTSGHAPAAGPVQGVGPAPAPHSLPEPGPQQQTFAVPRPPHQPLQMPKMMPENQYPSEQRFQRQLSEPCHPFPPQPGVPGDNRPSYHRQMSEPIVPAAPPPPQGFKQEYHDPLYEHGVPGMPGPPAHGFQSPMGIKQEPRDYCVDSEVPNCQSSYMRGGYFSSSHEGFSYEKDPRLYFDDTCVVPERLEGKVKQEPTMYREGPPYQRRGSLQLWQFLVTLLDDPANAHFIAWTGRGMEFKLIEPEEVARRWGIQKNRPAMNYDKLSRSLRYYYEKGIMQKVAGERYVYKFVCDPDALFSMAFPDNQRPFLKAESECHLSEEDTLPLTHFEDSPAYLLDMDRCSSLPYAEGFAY
Sequence of HSF1 (Q00613 whole entry): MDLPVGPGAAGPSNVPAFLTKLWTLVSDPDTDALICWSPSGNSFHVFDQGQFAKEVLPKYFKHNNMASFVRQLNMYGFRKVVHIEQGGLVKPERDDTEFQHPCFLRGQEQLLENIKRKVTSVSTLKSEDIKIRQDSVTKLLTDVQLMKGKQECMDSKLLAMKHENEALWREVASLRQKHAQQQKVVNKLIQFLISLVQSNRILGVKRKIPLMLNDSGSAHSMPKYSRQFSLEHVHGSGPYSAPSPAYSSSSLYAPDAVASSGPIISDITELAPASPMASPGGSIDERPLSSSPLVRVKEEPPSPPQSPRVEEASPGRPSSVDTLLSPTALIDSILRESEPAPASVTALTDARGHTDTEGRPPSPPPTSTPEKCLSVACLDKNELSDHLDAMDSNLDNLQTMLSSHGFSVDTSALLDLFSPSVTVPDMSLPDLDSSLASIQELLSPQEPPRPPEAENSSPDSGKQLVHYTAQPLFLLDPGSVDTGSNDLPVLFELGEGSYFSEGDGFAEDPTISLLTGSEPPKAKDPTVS
Sequence of ELF4 (Q99607 whole entry): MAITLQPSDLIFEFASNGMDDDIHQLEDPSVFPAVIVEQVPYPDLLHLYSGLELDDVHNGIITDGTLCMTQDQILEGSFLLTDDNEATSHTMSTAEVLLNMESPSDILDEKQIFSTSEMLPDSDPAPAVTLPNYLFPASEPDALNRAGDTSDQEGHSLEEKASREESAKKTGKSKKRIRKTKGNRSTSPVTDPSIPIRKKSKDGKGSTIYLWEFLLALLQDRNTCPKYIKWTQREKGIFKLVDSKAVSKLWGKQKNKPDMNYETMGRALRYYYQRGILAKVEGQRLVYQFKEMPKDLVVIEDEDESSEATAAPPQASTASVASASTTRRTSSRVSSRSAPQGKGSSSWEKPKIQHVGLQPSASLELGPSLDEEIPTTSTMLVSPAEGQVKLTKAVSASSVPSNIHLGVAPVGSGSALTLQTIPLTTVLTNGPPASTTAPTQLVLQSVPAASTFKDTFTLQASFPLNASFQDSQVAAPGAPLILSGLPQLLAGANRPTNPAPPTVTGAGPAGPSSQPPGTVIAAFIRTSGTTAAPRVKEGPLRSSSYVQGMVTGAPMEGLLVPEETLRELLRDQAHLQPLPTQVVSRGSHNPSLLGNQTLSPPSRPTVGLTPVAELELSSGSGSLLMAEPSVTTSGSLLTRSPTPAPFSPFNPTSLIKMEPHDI
Sequence of CRX (O43186 whole entry): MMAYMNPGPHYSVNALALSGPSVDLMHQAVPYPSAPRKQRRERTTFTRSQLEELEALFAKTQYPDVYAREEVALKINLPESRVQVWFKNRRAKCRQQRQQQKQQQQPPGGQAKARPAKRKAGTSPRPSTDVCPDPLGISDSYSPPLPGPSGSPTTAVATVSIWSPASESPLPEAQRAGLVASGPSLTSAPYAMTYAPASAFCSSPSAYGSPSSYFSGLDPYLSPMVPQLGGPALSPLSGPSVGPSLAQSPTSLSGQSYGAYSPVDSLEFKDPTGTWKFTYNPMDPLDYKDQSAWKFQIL
Sequence of ELF1 (P32519 whole entry): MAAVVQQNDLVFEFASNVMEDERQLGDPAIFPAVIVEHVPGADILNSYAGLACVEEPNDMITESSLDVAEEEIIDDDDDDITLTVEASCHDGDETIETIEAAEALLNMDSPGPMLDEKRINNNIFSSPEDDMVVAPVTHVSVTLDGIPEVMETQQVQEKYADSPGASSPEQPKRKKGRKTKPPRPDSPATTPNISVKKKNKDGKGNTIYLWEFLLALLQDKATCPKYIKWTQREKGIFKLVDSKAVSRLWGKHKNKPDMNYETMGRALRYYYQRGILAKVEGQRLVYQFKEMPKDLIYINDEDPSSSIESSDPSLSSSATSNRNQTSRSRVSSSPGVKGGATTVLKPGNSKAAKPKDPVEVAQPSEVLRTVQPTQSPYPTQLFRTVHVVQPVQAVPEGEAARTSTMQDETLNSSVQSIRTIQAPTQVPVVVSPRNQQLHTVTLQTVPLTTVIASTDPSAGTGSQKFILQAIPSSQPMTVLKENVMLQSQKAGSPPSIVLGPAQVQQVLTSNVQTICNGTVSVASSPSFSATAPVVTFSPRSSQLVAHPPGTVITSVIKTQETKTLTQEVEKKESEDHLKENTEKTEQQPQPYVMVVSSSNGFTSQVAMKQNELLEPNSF

For ACATTC, the binding signal (FLI1) was 1.41 fold enrichment (6-mer frequency, TF over GST control), the binding signal (ELK1) was 1.32 fold enrichment (6-mer frequency, TF over GST control) and the binding signal (GABPA) was 1.31 fold enrichment (6-mer frequency, TF over GST control). For the same sequence, the binding signal (ERG) was 1.23 fold enrichment (6-mer frequency, TF over GST control), the binding signal (ELF1) was 1.37 fold enrichment (6-mer frequency, TF over GST control) and the binding signal (EHF) was 1.25 fold enrichment (6-mer frequency, TF over GST control). The binding signal (SPI1) was 1.24 fold enrichment (6-mer frequency, TF over GST control), the binding signal (SPIB) was 1.23 fold enrichment (6-mer frequency, TF over GST control) and the binding signal (ELK3) was 1.35 fold enrichment (6-mer frequency, TF over GST control). For the same sequence, the binding signal (FEV) was 1.21 fold enrichment (6-mer frequency, TF over GST control), the binding signal (ETV5) was 1.39 fold enrichment (6-mer frequency, TF over GST control) and the binding signal (HSF1) was 2.56 fold enrichment (6-mer frequency, TF over GST control). For the same sequence, the binding signal (SPIC) was 1.22 fold enrichment (6-mer frequency, TF over GST control), the binding signal (ELF4) was 1.32 fold enrichment (6-mer frequency, TF over GST control) and the binding signal (ELK4) was 1.22 fold enrichment (6-mer frequency, TF over GST control). For the same sequence, the binding signal (ETV2) was 1.23 fold enrichment (6-mer frequency, TF over GST control), the binding signal (ELF3) was 1.31 fold enrichment (6-mer frequency, TF over GST control) and the binding signal (CRX) was 1.4 fold enrichment (6-mer frequency, TF over GST control). The binding signal (ETV1) was 1.29 fold enrichment (6-mer frequency, TF over GST control).
